p-CIP stab down = lowers stability of the mouse p/CIP coactivator protein; decrease of EGFP signal, % at 10 µM; F442A p/CIP-EGFP cells, EGFP fluorescence, 16 h; actives 0.01% (n = 290,000); Q05BA5; AID 1984;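 active = EGFP signal decrease of at least 30% at 10 µM or well 3 SD below plate mean, unless failing retest; inactive = the rest, including hits failing retest or dose response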
MsrA inh = bovine MsrA inhibition; purified bovine MsrA, absorbance read-out; inhibition, % at 15.5 µM; actives 0.75% (n = 360,000); in the data active = inhibition above about 4.5%
14-3-3 Bad PPI = disrupts binding of bovine 14-3-3 zeta to phospho-Bad peptide; P63103; TR-FRET 14-3-3zeta/Dy647-pBad peptide displacement, 1 h; inhibition, % at 21.7 µM; actives 0.71% (n = 220,000);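 active = inhibition above about 70%, limit read from the data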
Target sequence (P63103 whole entry, looked up): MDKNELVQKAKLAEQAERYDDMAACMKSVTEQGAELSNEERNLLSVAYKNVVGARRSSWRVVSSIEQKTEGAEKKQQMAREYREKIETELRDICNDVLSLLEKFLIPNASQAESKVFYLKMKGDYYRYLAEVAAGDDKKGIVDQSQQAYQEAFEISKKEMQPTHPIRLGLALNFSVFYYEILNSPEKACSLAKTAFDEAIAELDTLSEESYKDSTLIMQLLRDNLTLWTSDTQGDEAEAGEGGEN
MsrA act = activates bovine MsrA enzyme; purified bovine MsrA, absorbance read-out; actives 0.3% (n = 360,000); activation, % at 10.6 µM; AID 602163; in the data active = activation above about 7.5%
MsrA activ conf = bovine methionine sulfoxide reductase A activation confirmed; shares compounds with MsrA act; purified bovine MsrA, absorbance read-out; activation, % at 10.6 µM; actives 12% (n = 1,000); AID 602270; in the data active = activation above about 4%;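 note: enzyme coupled to thioredoxin and thioredoxin reductase with NADPH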
Numbers stand for hits; – = inactive; · = not tested or not shown. Hits are enriched below; roughly 1.4% of the tested compounds scored in any of these assays.

SMILES | p-CIP stab down | MsrA inh | 14-3-3 Bad PPI | MsrA act | MsrA activ conf
CCCCNC(=O)CN(Cc1ccco1)S(=O)(=O)c1ccc(C(C)=O)cc1 | · | – | · | 11 | –
CC(=O)Nc1ccc2sn(-c3ccccc3)c(=O)c2c1 | · | – | · | 9.8 | 5.7
CCOC(=O)C1(C)CCN1C(=O)COc1ccccc1 (stereo not drawn) | · | – | · | – | ·
COc1ccc(N2CCN(C(c3nnnn3C3CCCC3)C(C)C)CC2)cc1 (stereo not drawn) | – | – | – | 8.9 | –
CCOc1ccc(NC(C(=O)Nc2cccc(C(C)=O)c2)c2ccccc2)cc1 (stereo not drawn) | – | – | – | 9.5 | 10
Cc1cccc(NC2=C/C(=N/S(=O)(=O)c3cccs3)c3ccccc3C2=O)c1 | – | – | – | – | ·
O=C(c1ccc([N+](=O)[O-])o1)N1CCc2ccccc21 | – | – | · | 10 | –
O=C1c2ccc3c4c(ccc(c24)C(=O)N1NC(=O)C(F)(F)F)CC3 | – | – | – | – | ·
O=C(CSCc1ccc(Cl)cc1)NN=C1CCCC1 | – | – | – | 8.1 | –
CSC1=NCCN1S(=O)(=O)c1ccc(NC(C)=O)cc1 | – | – | – | 21 | –
O=c1c(-c2ccccc2)c(O)c2c(n1-c1ccccc1)CCCC2 | – | – | – | – | ·
Cc1csc(N(C(=O)c2cccc(S(=O)(=O)N3CCCC3)c2)c2ccccc2)n1 | – | – | – | 15 | –
O=C(O)c1cc([N+](=O)[O-])c(Sc2nc3ccccc3[nH]2)c([N+](=O)[O-])c1 | – | – | · | – | ·
Cc1ccc(C2/C(=C(\O)c3c(C)nc4c(C)cccn34)C(=O)C(=O)N2CCN(C)C)o1 (stereo not drawn) | · | – | · | – | ·
Cc1cccc2c1N(CCOc1ccccc1Cl)C(=O)C2=O | – | – | – | 8.0 | –
CC(=O)N1c2ccccc2Sc2ccc3ccccc3c21 | · | – | · | 9.2 | –
COC(=O)Nc1nnc(COc2ccccc2)s1 | – | – | – | 8.9 | –
CCNC1=C(Cl)C(=O)c2ccccc2C1=O | – | – | – | 12 | 4.0
CC1(C)Cc2c(sc(NC(=O)COc3ccc(Cl)cc3)c2C(N)=O)C(C)(C)N1 | – | – | · | 12 | –
CC(NC(=O)COC(=O)c1ccc([N+](=O)[O-])s1)c1ccccc1 (stereo not drawn) | – | – | – | – | ·
COC(=O)C1=C(C)N(Cc2cccc(C(F)(F)F)c2)C(=NCc2ccc(C(F)(F)F)cc2)NC1c1ccccc1C(F)(F)F (stereo not drawn) | · | – | · | · | ·
COc1ccc(/C=N/NC(=O)c2cc(-c3ccccc3)nc3ccccc23)cc1O | – | – | · | – | ·
Nn1cnnc1N/N=C\c1ccc(-c2ccccc2[N+](=O)[O-])o1 | – | – | – | 20 | –
COc1cc(C[C@@H]2C(=O)OC[C@H]2Cc2ccc(OC)c(OC)c2)ccc1O | · | – | · | 11 | –
CCO[C@H]1OC(C(=O)NC2CC2)=C[C@@H](c2c[nH]c3ccccc23)[C@@H]1CCCO | – | – | – | 8.4 | –
SMILES | p-CIP stab down | MsrA inh | 14-3-3 Bad PPI | MsrA act | MsrA activ conf
CC(=O)OCC(=O)NCC1CCN(C(=O)C(=O)c2cc3ccccc3o2)CC1 | · | – | · | · | ·
CCOC(=O)c1cccc(S(=O)(=O)N(CCO)Cc2cc3cc(OC)ccc3[nH]c2=O)c1 | – | · | – | – | ·
C=C(C(=O)c1ccccc1)C(C)CC(=O)c1ccccc1 (stereo not drawn) | – | – | – | 8.5 | –
CCCCOCCCNC(=O)C[C@H]1C[C@@]2(C(=O)OC)C(=C[C@H](C(C)(C)C)O[C@@H]2C)N(Cc2ccc3c(c2)OCO3)C1=O | · | – | · | · | ·
CCN(CC)S(=O)(=O)c1cc(NC(=O)CNc2cccc(S(=O)(=O)N3CCOCC3)c2)ccc1C | · | – | · | – | ·
CC1(C)CCc2cc(-c3ccnc(=S)[nH]3)ccc2O1 | – | – | – | – | ·
CCC(CC)C(=O)N(C)c1c(C)nc2c(OCc3ccccc3C(=O)OC)cccn12 | · | – | · | – | ·
CC(=O)c1ccc(NC(=O)C2CC2c2ccccc2)cc1 (stereo not drawn) | · | – | · | 10 | –
CCOC(=O)C1CCCN(C(=O)CCCn2nnnc2CN2CCOCC2)C1 (stereo not drawn) | – | – | · | 15 | –
COc1ccc(CN(C(=O)c2ccco2)c2ccc(C)cc2)cc1OC | – | – | – | 7.9 | –
N#C/C(=C(/O)c1cc2ccccc2o1)c1nc2ccccc2s1 | – | – | – | – | ·
O=C1CN(C(=O)COC(=O)c2cccs2)c2ccccc2N1 | · | – | · | – | ·
COc1ccc(/C=C(/NC(=O)c2ccco2)C(=O)NCc2ccco2)cc1OC | – | – | · | – | ·

Compound activity as filed in PubChem.
